Reference: PubChem BioAssay (Tox21)
Inconclusive results are not listed. Active and inactive are the calls of the source. Unless noted, calls come from the whole dose curve; as a rule, active = well fitted curve in the direction sought with a large enough effect in the repeat runs; inconclusive = weak or mixed curves; inactive = no such curve, though single readings can be large; an effect the other way counts as inactive or inconclusive.

How the values were obtained:
[1] = qHTS assay to identify small molecule agonists of H2AX (AID 1224845; active = well fitted activation curve with a large enough effect in the signal ratio in the repeat runs, not every such curve was filed as active; the % refers to the signal ratio)
How it was run: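 Wild-type CHO-K1 cells plated overnight, then exposed 3 hr at 37C to compounds at 15 concentrations (0.76% DMSO). Lysed, then HTRF anti-pH2AX(S139)-cryptate/anti-H2AX-d2 detection after 24 hr at room temperature; emissions 665 and 620 nm.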

[2] = qHTS assay to identify small molecule agonists of the hypoxia (HIF-1) signaling pathway (AID 1224846; active = well fitted activation curve with a large enough effect in the signal ratio in the repeat runs, not every such curve was filed as active; the % refers to the signal ratio)
How it was run: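 HRE-bla ME-180 beta-lactamase reporter cells in medium with 0.5% dialyzed FBS, pre-incubated 5 h then exposed to compounds 17 h at 37C, 5% CO2; reporter induction read with CCF4-AM FRET substrate.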

[3] = qHTS RealTime-Glo MT Cell Viability Assay in HepG2 cells - 24 hour (AID 1224867); note: nearly all actives have a fitted effect of over 50% in size
How it was run: (§1)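 Cell number in HepG2 cultures estimated from NanoLuc luminescence generated by metabolic reduction of a prosubstrate by living cells. The homogeneous, nonlytic format allowed repeated reads at 0, 8, 16, 24, 32 and 40 h of compound exposure.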

[4] = qHTS RealTime-Glo MT Cell Viability Assay in HEK293 cells - 32 hour (AID 1224868); note: top concentration of the series differs between compounds; nearly all actives have a fitted effect of over 50% in size
How it was run: (§2)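 Homogeneous bioluminescent viability format in HEK293 cells (600 cells/well). Following 5 h at 37 C/5% CO2, 23 nL compound was pintooled; the signal was measured repeatedly during 40 h incubation.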

[5] = A CellTox Green Cytotoxicity Assay to monitor cytotoxicity in HEK293 cells - 0 hour (AID 1224869); note: nearly all actives have a fitted effect of over 50% in size
How it was run: (§3)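 HEK293 cells, 600/well, were preincubated 5 hours and then exposed to compounds at 37 C for up to 40 hours. A cell-impermeant cyanine dye staining dead-cell DNA was read by fluorescence at 0, 8, 16, 24, 32 and 40 h time points.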

[6] = qHTS RealTime-Glo MT Cell Viability Assay in HepG2 cells - 40 hour (AID 1224870); note: nearly all actives have a fitted effect of over 50% in size
How it was run: (§4)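 HepG2 cells mixed with RealTime-Glo MT reagents (NanoLuc plus cell-permeant prosubstrate) were seeded at 600 cells/well, incubated 5 h at 37 C/5% CO2, then pinned with compounds in DMSO; nonlytic luminescence tracked viability during 40 h treatment.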

[7] = A CellTox Green Cytotoxicity Assay to monitor cytotoxicity in HEK293 cells - 40 hour (AID 1224871); note: nearly all actives have a fitted effect of over 45% in size
How it was run: as §3

[8] = qHTS RealTime-Glo MT Cell Viability Assay in HEK293 cells - 16 hour (AID 1224872)
How it was run: as §2

[9] = qHTS RealTime-Glo MT Cell Viability Assay in HepG2 cells - 8 hour (AID 1224873); note: nearly all actives have a fitted effect of over 55% in size
How it was run: as §4

[10] = qHTS RealTime-Glo MT Cell Viability Assay in HEK293 cells - 40 hour (AID 1224874); conditions: RealTime-Glo luminescence; max response: active compounds read low; note: nearly all actives have a fitted effect of over 50% in size
How it was run: (§5)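 600 cells/well were plated with the nonlytic NanoLuc/prosubstrate reagent, pre-incubated 5 h, then given 23 nL of compound in DMSO. Incubation at 37 C for 40 h, with luminescence from viable-cell-reduced substrate read repeatedly from 0 h.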

[11] = A CellTox Green Cytotoxicity Assay to monitor cytotoxicity in HEK293 cells - 24 hour (AID 1224875); note: series mostly up to about 77 µM; nearly all actives have a fitted effect of over 45% in size
How it was run: as §3

[12] = A CellTox Green Cytotoxicity Assay to monitor cytotoxicity in HepG2 cells - 16 hour (AID 1224876); note: nearly all actives have a fitted effect of over 45% in size
How it was run: (§6)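 HepG2 cells, 600/well, preincubated 5 h with CellTox Green dye, then exposed to Tox21 compounds in DMSO at 37 C for up to 40 h. Dead-cell DNA fluorescence read at the indicated time point.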

[13] = qHTS RealTime-Glo MT Cell Viability Assay in HepG2 cells - 32 hour (AID 1224877); note: nearly all actives have a fitted effect of over 55% in size
How it was run: as §1

[14] = A CellTox Green Cytotoxicity Assay to monitor cytotoxicity in HepG2 cells - 24 hour (AID 1224878); note: nearly all actives have a fitted effect of over 45% in size
How it was run: as §6

[15] = A CellTox Green Cytotoxicity Assay to monitor cytotoxicity in HepG2 cells - 40 hour (AID 1224879); note: nearly all actives have a fitted effect of over 40% in size
How it was run: as §6

[16] = qHTS RealTime-Glo MT Cell Viability Assay in HEK293 cells - 0 hour (AID 1224880)
How it was run: as §5

[17] = A CellTox Green Cytotoxicity Assay to monitor cytotoxicity in HEK293 cells - 32 hour (AID 1224881); note: nearly all actives have a fitted effect of over 40% in size
How it was run: as §3

[18] = qHTS assay to identify small molecule agonists of H2AX - cell viability counter screen (AID 1224847; calls by dose curve; note: top concentration of the series differs between compounds; nearly all actives have a fitted effect of over 30% in size)
How it was run: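 For this counter screen, overnight-attached CHO-K1 cells received test compounds (15 concentrations, 0.76% DMSO final); 3 hr later at 37C, CellTiter-Glo reagent was added and luminescence recorded after 30 min at room temperature.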

[19] = qHTS assay to identify small molecule antagonists of the estrogen related receptor (ERR) signaling pathway from Tox21 library (AID 1224848); note: nearly all actives have a fitted effect of over 50% in size
How it was run: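 Cells: ERR line, 2,000/well; 6 h preincubation 37 C/5% CO2. Cpd in DMSO via pin tool; 18 h, 37 C. ONE-Glo, 30 min RT, luminescence.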

[20] = qHTS assay to identify small molecule agonists of the estrogen related receptor (ERR) signaling pathway from Tox21 library (AID 1224849; calls by dose curve; note: nearly all actives have a fitted effect of over 15% in size)
How it was run: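 ERR reporter cells (NTP line) pre-incubated 6 hours at 37 C, then exposed to compounds for 18 hours at 37 C. ONE-Glo luciferase luminescence was read after 30 minutes at room temperature.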
% is set by controls: 0 for no effect and ±100 for the full control effect.

CCC(C)(CCCC(C)C)OC(C)=O (stereo unspecified)
inactive: Potency [1] | outcome [2] | outcome [3] | Potency [4] | outcome [5] | Potency [6] | Potency [7] | Potency [8] | outcome [9] | max response [10] 6.35% | outcome [11] | outcome [12] | Potency [13] | outcome [14] | Potency [15] | Potency [16] | outcome [17]

CC/C=C\CCOC(C)OCC (stereo unspecified)
inactive: Potency [1] | outcome [2] | Potency [4] | outcome [5] | Potency [6] | Potency [7] | Potency [8] | outcome [9] | max response [10] 3.36% | outcome [11] | outcome [12] | Potency [13] | Potency [15] | Potency [16] | outcome [17]

CC(=O)OCC(=O)[C@@]1(O)[C@H](C)C[C@H]2[C@@H]3CCC4=CC(=O)C=C[C@]4(C)[C@@]3(F)[C@@H](O)C[C@@]21C
inactive: Potency [1] | outcome [18] | Potency [19] | outcome [20] | outcome [3] | Potency [4] | outcome [5] | Potency [6] | Potency [7] | Potency [8] | outcome [9] | max response [10] 5.93% | outcome [11] | outcome [12] | Potency [13] | outcome [14] | outcome [17]

C=CCCC(=O)O
inactive: outcome [2] | outcome [18] | Potency [19] | outcome [20] | Potency [4] | outcome [5] | Potency [6] | Potency [7] | Potency [8] | outcome [9] | max response [10] 7.36% | outcome [12] | Potency [13] | outcome [14] | Potency [15] | Potency [16] | outcome [17]

CC(C)NNC(=O)c1ccncc1
inactive: Potency [1] | outcome [18] | outcome [3] | Potency [4] | outcome [5] | Potency [7] | Potency [8] | outcome [9] | max response [10] 9.38% | outcome [11] | outcome [12] | Potency [13] | Potency [15] | Potency [16] | outcome [17]

C[N+](C)(C)CCCCCCCCCC[N+](C)(C)C
inactive: Potency [1] | outcome [18] | outcome [3] | Potency [4] | outcome [5] | Potency [6] | Potency [7] | Potency [8] | outcome [9] | max response [10] 9.07% | outcome [11] | outcome [12] | Potency [13] | outcome [14] | Potency [15] | outcome [17]

CCN[C@@H]1C[C@H](N)[C@@H](OC2OC(CN)=CCC2N)[C@H](O)[C@H]1O[C@H]1OC[C@](C)(O)[C@H](NC)[C@H]1O (stereo partly specified)
inactive: activation (H2AX phosphorylation) [1] -3.19% [at 0.582 µM] | activity change, negative = cytotoxicity [18] 4.57% [at 0.582 µM] | activity change, negative = cytotoxic [4] 4.65% [at 0.29 µM] | cytotoxicity [5] 3.58% [at 0.29 µM] | activity change, negative = cytotoxic [6] 1.76% [at 0.29 µM] | cytotoxicity increase [7] 6.9% [at 0.29 µM] | activity change, negative = cytotoxicity [8] 1.34% [at 0.29 µM] | viability change, negative = cytotoxic [9] 0.243% [at 0.29 µM] | max response [10] 5.87% | activity change [11] 6.99% [at 0.29 µM] | cytotoxicity increase [12] -0.147% [at 0.29 µM] | activity change, negative = cytotoxic [13] 1.75% [at 0.29 µM] | cytotoxicity [14] -2.12% [at 0.29 µM] | cytotoxicity increase [15] -8.46% [at 0.29 µM] | activity change, negative = cytotoxicity [16] 1.44% [at 0.29 µM] | cytotoxicity increase [17] 8.84% [at 0.29 µM]

Cc1ccc(C(=O)c2ccc(CC(=O)O)n2C)cc1
inactive: Potency [1] | Potency [19] | outcome [20] | outcome [3] | Potency [4] | outcome [5] | Potency [6] | Potency [7] | Potency [8] | outcome [9] | max response [10] 1.68% | outcome [11] | Potency [13] | Potency [16] | outcome [17]

CN(C)C(=O)Oc1cccc([N+](C)(C)C)c1
inactive: Potency [1] | outcome [18] | outcome [3] | Potency [4] | outcome [5] | Potency [6] | Potency [7] | Potency [8] | outcome [9] | max response [10] 6.55% | outcome [11] | outcome [12] | Potency [13] | Potency [15] | Potency [16] | outcome [17]

CC[N+](C)(CC)CCOC(=O)C1c2ccccc2Oc2ccccc21
inactive: Potency [1] | outcome [18] | outcome [3] | Potency [4] | outcome [5] | Potency [6] | Potency [7] | Potency [8] | outcome [9] | max response [10] 3.05% | outcome [11] | outcome [12] | Potency [13] | outcome [14] | Potency [15] | Potency [16] | outcome [17]

COCCOCC(OC)OC
inactive: outcome [2] | outcome [18] | Potency [19] | outcome [20] | outcome [3] | Potency [4] | outcome [5] | Potency [6] | Potency [7] | Potency [8] | outcome [9] | max response [10] -1.01% | outcome [11] | outcome [12] | Potency [13] | outcome [14] | Potency [15] | outcome [17]

CCOc1ccccc1OCC
inactive: outcome [2] | outcome [18] | Potency [19] | outcome [20] | outcome [3] | Potency [4] | outcome [5] | Potency [6] | Potency [7] | Potency [8] | outcome [9] | max response [10] 5.1% | outcome [11] | outcome [12] | Potency [13] | outcome [14] | Potency [15] | Potency [16] | outcome [17]

FB(F)F
inactive: outcome [2] | outcome [18] | Potency [19] | outcome [20] | outcome [3] | Potency [4] | outcome [5] | Potency [7] | Potency [8] | outcome [9] | max response [10] -1.41% | outcome [11] | outcome [12] | Potency [13] | outcome [14] | Potency [16] | outcome [17]

CC1=NS(=O)(=O)c2cc(Cl)ccc2N1
inactive: Potency [1] | outcome [18] | outcome [3] | Potency [4] | outcome [5] | Potency [6] | Potency [7] | Potency [8] | outcome [9] | max response [10] 2.07% | outcome [12] | Potency [13] | outcome [14] | Potency [15] | Potency [16] | outcome [17]
